The nature of experiment [1]: Quantitative High-Throughput drug screen in 47 multiple myeloma cell lines against the NCATS MIPE library collection: OCIMY7_PLB cell viability assay (AID 1918987). Note: nearly all actives have a fitted effect of over 65% in size. The conditions noted are these: OCI-MY7 myeloma viability, CellTiter-Glo ATP, 48 h; viability (% of DMSO): at 45.8 µM (top of the series). The method in brief: (§1)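 ATP-based CellTiter-Glo luminescence after 48 h drug exposure (37 °C, 5% CO2) of 500 myeloma cells per well. DMSO-only wells set 100% viability, media-only wells 0%; MIPE 4.0 library added by pin tool.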

The nature of experiment [2]: Quantitative High-Throughput drug screen in 47 multiple myeloma cell lines against the NCATS MIPE library collection: OPM1_PLB cell viability assay (AID 1918989). Note: nearly all actives have a fitted effect of over 40% in size. The method in brief: as §1
The nature of experiment [3]: Quantitative High-Throughput drug screen in 47 multiple myeloma cell lines against the NCATS MIPE library collection: U266_ATCC cell viability assay (AID 1919864). Note: nearly all actives have a fitted effect of over 35% in size. Put shortly: as §1
Experiment [4] is described as follows: Quantitative High-Throughput drug screen in 47 multiple myeloma cell lines against the NCATS MIPE library collection: XG1_PLB cell viability assay (AID 1919866). Note: nearly all actives have a fitted effect of over 35% in size. The method in brief:
as §1

The nature of experiment [5]: Quantitative High-Throughput drug screen in 47 multiple myeloma cell lines against the NCATS MIPE library collection: VP6_DJ cell viability assay (AID 1919867). Note: nearly all actives have a fitted effect of over 40% in size. The method in brief: as §1
The nature of experiment [6]: Quantitative High-Throughput drug screen in 47 multiple myeloma cell lines against the NCATS MIPE library collection: PE2_PLB cell viability assay (AID 1919869). Note: nearly all actives have a fitted effect of over 35% in size. The method in brief:
as §1

Experiment [7] is described as follows: Quantitative High-Throughput drug screen in 47 multiple myeloma cell lines against the NCATS MIPE library collection: SKMM1_PLB cell viability assay (AID 1919863). Note: nearly all actives have a fitted effect of over 35% in size. Conditions: SKMM1 myeloma viability, CellTiter-Glo ATP, 48 h; viability: hits give low values. Put shortly:
as §1
(In general: In ATP-based viability assays light output follows the ATP content of the culture.)

Experiment [8] is described as follows: Quantitative High-Throughput drug screen in 47 multiple myeloma cell lines against the NCATS MIPE library collection: XG6_PLB cell viability assay (AID 1919865). Note: nearly all actives have a fitted effect of over 40% in size. Put shortly:
as §1

The nature of experiment [9]: Quantitative High-Throughput drug screen in 47 multiple myeloma cell lines against the NCATS MIPE library collection: UTMC2_PLB cell viability assay (AID 1919868). Note: nearly all actives have a fitted effect of over 55% in size. The conditions noted are these: CellTiter-Glo ATP luminescence, 48 h; viability (% of DMSO control): at 45.8 µM (top of the series). Put shortly: as §1
The nature of experiment [10]: Quantitative High-Throughput drug screen in 47 multiple myeloma cell lines against the NCATS MIPE library collection: OCIMY5_PLB cell viability assay (AID 1918988). Note: nearly all actives have a fitted effect of over 65% in size. Put shortly: as §1

Each structure is given as a SMILES string. Records with an inconclusive call do not appear. A number with no mark means an inactive call. Calls of active or inactive are those of the source. Calls come from the whole dose curve; as a rule, active = well fitted cell-killing curve with a large enough effect; inconclusive = small, poorly fitted or top-dose-only effect, or effect the other way; inactive = no such curve, though single readings can be large or run the other way.
Potency is the fitted concentration of half-maximal effect.

In the case of `COc1cccc(-c2cc(=O)c3ccccc3o2)c1N`, the Potency was 2.96 µM (active) in experiment [1]; 16.6 µM (active) in [2]; 8.33 µM (active) in experiment [3]; 1.66 µM (active) in experiment [4]; 1.32 µM (active) in experiment [5]; 4.18 µM (active) in [6].

On to `COc1ccc(-n2c(C)c([N+](=O)[O-])c3ccc(O)cc32)cc1`, for which the values for the Potency in [1], in [7] and in experiment [6] were 14.8 µM (active), 4.18 µM (active) and 4.69 µM (active), respectively. Besides, the Potency result in experiment [2], in experiment [3], in [8] and in [9] was “inactive” throughout.

With `O=c1c(O)c(-c2ccc(O)cc2)oc2cc(O)cc(O)c12`, the Potency in experiment [1] was 14.8 µM (active); in experiment [10], 26.4 µM (active); in experiment [4], 16.6 µM (active); in experiment [5] it was 16.6 µM (active).

`CC1(C)S[C@H]2[C@H](NC(=O)[C@@H](N)c3ccc(O)cc3)C(=O)N2[C@@H]1C(=O)O`: the Potency in experiment [1] was 3.72 µM (active); in experiment [3], 11.8 µM (active); in experiment [8] it was 2.64 µM (active); in experiment [4], 1.32 µM (active); in experiment [5], 0.0743 µM (active). The Potency result in experiment [6] was “inactive”.

With `O=C(O)c1ccccc1C(=O)Nc1ccc(-c2ccccc2)cc1`, the Potency entry in experiment [1], in experiment [10], in experiment [3], in experiment [9] and in experiment [6] was “inactive” in each case.

Broadly, the viability is a read-out of living cells in per cent, often relative to untreated cells. On to `COc1ccc2cccc(CCNC(C)=O)c2c1`, for which the Potency entry in [1], in experiment [8], in [4] and in experiment [6] was “inactive” throughout. Further, the viability in experiment [7] was 129%. In experiment [5], the Potency is 5.26 µM (active).

Take `C=C1C(=O)OC2C=C(C)CCC=C(C)CCC12` (stereo not drawn): the Potency in experiment [1] is 4.69 µM (active); in [2], 18.7 µM (active); in [7], 29.6 µM (active); in experiment [3], 20.9 µM (active); in [4], 16.6 µM (active); in [5], 8.33 µM (active). Further, in [6], the Potency was 16.6 µM (active). Besides, the Potency entry in experiment [9] was “inactive”.

For `O=C(O)c1ccc(-c2c[nH]c3ncc(-c4ccccc4)cc23)cc1C1CCCC1`, the Potency in experiment [1] was 8.33 µM (active). For the same compound, the viability in [7] was 132%.

On to `O=C(N[C@@H](c1ccccc1)[C@@H]1CCCCN1)c1cccc(C(F)(F)F)c1Cl`, for which the Potency entry in [1] and in experiment [9] was “inactive” throughout. For the same compound, the results for the Potency in [10] and in experiment [4] were 18.7 µM (active) and 23.5 µM (active), respectively.

For `CC1CCC(C(=O)N(c2cc(C#CC(C)(C)C)sc2C(=O)O)C2CCC(O)CC2)CC1` (stereo not drawn), the Potency in experiment [1] was 23.5 µM (active); in experiment [5], 26.4 µM (active). Besides, the Potency result in experiment [3] is “inactive”.

Consider `CC(C)(C(=O)NCC(F)(F)C(F)(F)F)C(=O)N[C@@H]1C(=O)Nc2ccccc2-c2ccccc21`, for which the Potency result in experiment [10] is “inactive”. Also, the viability in [7] is 128%. The Potency in experiment [8] was 16.6 µM (active); in [4] it was 10.5 µM (active); in [6] it was 18.7 µM (active).

Take `O=C(CCc1ccc(O)cc1)c1c(O)cc(O)cc1O[C@@H]1O[C@H](CO)[C@H](O)[C@H](O)[C@H]1O`: the Potency entry in experiment [10], in experiment [3], in experiment [4] and in experiment [6] was “inactive” throughout. Moreover, the viability in experiment [7] was 101%.

As for `Cc1nc(N)sc1-c1ccnc(Nc2ccc(N3CCOCC3)cc2)n1`, the Potency in [10] is 5.26 µM (active); in experiment [2], 4.18 µM (active); in experiment [3] it was 23.5 µM (active); in [8], 4.69 µM (active); in [4] it was 2.64 µM (active); in [5] it was 3.32 µM (active). Also, the values for the Potency in [9] and in experiment [6] were 590 nM (active) and 3.32 µM (active), respectively.

Regarding `O=C(O)c1cc(O)c2c(c1)C(=O)c1cccc(O)c1C2=O`, in [10], the Potency is 48.1 µM (active). Besides, the Potency entry in experiment [2], in [8], in [4], in [5] and in [6] was “inactive” in each case.

With `CN[C@@H](C)C(=O)N[C@H]1CN(C(=O)CC(C)C)CC[C@H]2CC[C@@H](C(=O)NC(c3ccccc3)c3ccccc3)N2C1=O`, the Potency is 20.9 µM (active) in experiment [10]; 14.8 µM (active) in experiment [2]; 1.32 µM (active) in experiment [8]; 13.2 µM (active) in experiment [4]; 9.35 µM (active) in experiment [6].

As to `NC(=O)c1cccc2[nH]c(-c3ccc([C@H]4CCCN4)cc3F)nc12`, the Potency in [10] is 20.9 µM (active); in experiment [2], 14.8 µM (active); in experiment [4] it was 8.33 µM (active); in experiment [5], 14.8 µM (active); in experiment [6] it was 16.6 µM (active). Besides, the Potency result in experiment [9] was “inactive”.

Regarding `C[C@@H]1CCN(C(=O)CC#N)C[C@H]1N(C)c1ncnc2[nH]ccc12`, the Potency in experiment [10] is 13.2 µM (active). Besides, the Potency entry in experiment [2] and in experiment [9] was “inactive” in each case.

Consider `COc1cc(Nc2ncc(F)c(Nc3ccc4c(n3)NC(=O)C(C)(C)O4)n2)cc(OC)c1OC`, for which the Potency in experiment [10] was 6.62 µM (active); in experiment [2] it was 1.87 µM (active); in experiment [5], 1.66 µM (active); in experiment [9], 590 nM (active); in experiment [6], 1.05 µM (active).

Regarding `NC[C@@H]1O[C@@H](O[C@H]2[C@@H](O)[C@H](O[C@@H]3[C@@H](O)[C@@H](N)C[C@H](N)[C@H]3O[C@H]3O[C@H](CN)[C@@H](O)[C@@H](O)[C@H]3N)O[C@H]2CO)[C@H](N)[C@@H](O)[C@@H]1O`, the Potency result in experiment [10], in experiment [2], in experiment [4], in experiment [9] and in experiment [6] was “inactive” throughout.

Turning to `CCOC(CN1C(=O)[C@](CC(=O)Nc2ccc(C)cc2)(NC(=O)Nc2ccc(C)cc2)c2ccccc21)OCC`, the Potency was 26.4 µM (active) in [10], 26.4 µM (active) in [5] and 23.5 µM (active) in experiment [6]. In addition, in experiment [7], the viability is 93.3%.

In the case of `O=C(O)C(O)Cc1ccc(O)c(O)c1` (stereo not drawn), the Potency was 23.5 µM (active) in [10], 11.8 µM (active) in experiment [7], 26.4 µM (active) in [3] and 16.6 µM (active) in [6].

Regarding `Cc1c[nH]c(C=C2C(=O)Nc3ccccc32)c1CCC(=O)O`, the Potency in experiment [10] is 20.9 µM (active); in experiment [2], 0.833 µM (active). In addition, in [8], the Potency result is “inactive”.

Consider `O=c1c(-c2ccc(O)cc2)coc2cc(OC3O[C@H](CO)[C@H](O)[C@H](O)[C@H]3O)cc(O)c12` (stereo partly drawn), for which the Potency was 1.48 µM (active) in experiment [10]; 7.43 µM (active) in experiment [2]; 8.33 µM (active) in experiment [3]; 1.18 µM (active) in experiment [4]; 2.64 µM (active) in experiment [5]; 5900 nM (active) in [9]. Further, in [6], the Potency was 9.35 µM (active).

For the compound `CC(C)(C)C(=O)Oc1ccc2c(c1)nc(NC(=O)c1cccc([N+](=O)[O-])c1)n2CCCO`, in experiment [10], the Potency was 18.7 µM (active). In addition, the Potency result in experiment [2], in experiment [8], in experiment [4] and in [6] was “inactive” in each case.

`CC(=O)N(C)C1(c2ccccc2)CCN(CCC[C@]2(c3ccc(Cl)c(Cl)c3)CCCN(C(=O)c3ccccc3)C2)CC1`: the Potency in experiment [10] was 18.7 µM (active); in experiment [2], 18.7 µM (active); in experiment [3], 23.5 µM (active); in [8], 8.33 µM (active); in [4], 14.8 µM (active); in [5], 13.2 µM (active). Moreover, the Potency in [6] is 20.9 µM (active).

As to `CO[C@@H](C(=O)N1Cc2[nH]nc(NC(=O)c3ccc(N4CCN(C)CC4)cc3)c2C1)c1ccccc1`, the Potency in experiment [10] was 6.62 µM (active); in experiment [2], 8.33 µM (active); in [9] it was 33.2 nM (active); in experiment [6] it was 20.9 µM (active).

Regarding `COc1ccc(Cc2nccc3cc(OC)c(OC)cc23)cc1OC`, the Potency in [10] is 16.6 µM (active); in experiment [2], 11.8 µM (active); in experiment [8] it was 13.2 µM (active); in experiment [4], 14.8 µM (active). Also, in [9], the Potency result was “inactive”.

The values above are taken from PubChem BioAssay (NCATS).
